Screening results (PubChem BioAssay)
Rows were chosen to be rich in hits. Some 3.5% of all compounds tested hit in one or more screens of this group.
TEAD-YAP inh = TEAD-YAP interaction inhibition, primary screen, TEAD-YAP interaction inhibitor project, luminescence, HEK-TIYL cells; 640,000 compounds, 1.4% hits; AID 1259422, 2018; inhibition, % at 9.12 µM; TEAD-Gal4/YAP UAS-luciferase luminescence; in the data active means inhibition above about 32%
FBW7 activator = FBW7 E3 ligase activators, primary screen, biochemical, AlphaScreen, human; F-box/WD repeat-containing protein 7 (Homo sapiens), Q969H0; AlphaScreen FBW7–phospho-cyclin E peptide binding, activator screen; normalized activity (activation), % at 26.1 µM; 650,000 compounds, 0.13% hits; AID 1259310, 2017; in the data active means normalized activity above about 1.9%;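 further: purified mutant Fbw7 with reduced substrate affinity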
GPR151 activ = activators of human GPR151, primary screen, cell-based, PathHunter beta-arrestin, luminescence | PathHunter beta-arrestin GPR151 cells | activation, % at 11.2 µM | AID 1508602, 2020 | G-protein coupled receptor 151 (Homo sapiens), Q8TDV0 | 650,000 compounds, 1% hits; in the data active means activation above about 4.9%
Target sequence (Q8TDV0 whole entry, looked up): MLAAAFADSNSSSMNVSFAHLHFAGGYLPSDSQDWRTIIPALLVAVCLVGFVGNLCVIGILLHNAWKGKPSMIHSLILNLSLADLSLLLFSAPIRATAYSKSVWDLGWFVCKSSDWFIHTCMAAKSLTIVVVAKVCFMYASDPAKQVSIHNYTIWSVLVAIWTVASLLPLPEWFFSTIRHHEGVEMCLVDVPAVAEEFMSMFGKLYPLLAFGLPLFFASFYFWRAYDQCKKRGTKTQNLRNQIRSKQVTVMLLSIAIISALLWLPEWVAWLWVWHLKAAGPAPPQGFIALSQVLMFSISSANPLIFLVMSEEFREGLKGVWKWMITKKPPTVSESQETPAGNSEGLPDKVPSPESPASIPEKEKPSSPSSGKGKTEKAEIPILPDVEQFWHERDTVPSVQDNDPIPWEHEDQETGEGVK
MITF primary = MITF inhibitors, primary screen, biochemical, AlphaScreen, human; Microphthalmia-associated transcription factor (Homo sapiens), O75030; AlphaScreen MITF homodimerization, bead proximity signal; inhibition, % at 2.6 µM; 650,000 compounds, 0.91% hits; in the data active means inhibition above about 50%
Numbers stand for hits; . = inactive.

SMILES | TEAD-YAP inh | FBW7 activator | GPR151 activ | MITF primary
CC(C)CS(=O)(=O)C1=NSC2=NC(=O)/C(=C\c3ccc([N+](=O)[O-])o3)C(=N)N21 | . | . | . | 66
COc1ccc(OCC(=O)Nc2ccc(-c3cc4ccccc4oc3=O)cc2)cc1 | 43.3 | . | . | .
O=C(Nc1ccccc1-c1nc2ccccc2s1)C1CCCN1S(=O)(=O)c1ccc(F)cc1 (configuration not stated) | . | . | . | .
Cc1cc(Nc2ccc(Br)cc2)nc(-n2nc(C)cc2C)n1 | 64 | . | . | .
COc1ccc(C(=O)Nc2sc3c(c2C(=O)O)CCC3)cc1 | 40 | . | . | .
O=C(COc1ccc(F)cc1F)Nc1ccc(F)cc1 | . | . | . | .
c1ccc(-c2cc(N3CCC4(CC3)OCCO4)nc(-c3ccccn3)n2)cc1 | 42.8 | . | . | .
CCn1c2c(n[n+]1[O-])C(=O)c1ccccc1C2=O | 101 | . | . | .
Cc1cc(C)cc(N=c2c([N+](=O)[O-])nn(-c3ccc4c(c3)OCCO4)n2O)c1 | . | . | . | .
COc1cc(OC)c(NC(=O)c2cnc(N3CCN(c4ccccc4OC)CC3)c3ccccc23)cc1Cl | . | . | . | .
COc1ccc(CC(=O)Nc2c3c(nn2C(C)(C)C)CSC3)cc1 | . | . | . | .
COc1cccc(NC(=O)Cn2cnc3sc(C)cc3c2=O)c1 | . | . | . | .
CNC(=O)/C(C#N)=C/c1c(Oc2ccccc2C)nc2c(C)cccn2c1=O | 47 | . | . | .
C(=N\Nc1nc2ccccc2[nH]1)/c1ccccn1 | 95.5 | . | . | .
Nc1ncnc(N/N=C/c2cccc(Br)c2)c1[N+](=O)[O-] | 35.7 | . | . | .
CCOC(=O)c1c(NC(=O)CN2CCOCC2)sc2c1CCC/C2=N\O | . | . | . | .
CC1=NN(c2cccc(C(=O)O)c2)C(=O)/C1=C\c1ccc(-c2cccc(C(=O)O)c2)o1 | . | . | . | 62.5
COCC(=O)N(Cc1ccc(F)cc1)Cc1cc2cc(C)c(C)cc2n2nnnc12 | . | . | . | .
Cc1ncn(-c2ccc(Nc3nccc(-c4cc(N5CCOCC5)cc(S(C)(=O)=O)c4)n3)cc2)n1 | 41 | . | . | .
CCOC(=O)N1CCN(C(=O)CCc2nnc(CCCc3ccccc3)o2)CC1 | . | . | . | .
O=C(Nc1ccccc1F)c1ccc(S(=O)(=O)N2CCc3ccccc3C2)cc1 | 40 | . | . | .
COc1ccc(/C=C2/C(=O)NN(c3ccc(Cl)cc3)C2=O)cc1OC | . | . | . | .
O=S(=O)(NCc1ccco1)c1ccc(Oc2ccc(S(=O)(=O)NCc3ccco3)cc2)cc1 | 48 | . | . | .
O=C(Nc1cccc(C(F)(F)F)c1)c1ccccc1F | . | . | . | .
COC(=O)c1ccc2c(c1)C1C=CCC1C(c1ccc(C(=O)O)cc1)N2 (configuration not stated) | . | . | . | 70
SMILES | TEAD-YAP inh | FBW7 activator | GPR151 activ | MITF primary
Cc1ccc(-c2n[nH]c3c2C(c2ccccc2F)N(c2ccccc2)C3=O)cc1 (configuration not stated) | 48 | . | . | .
OC1CCN(Cc2ccc3ccccc3c2)CC1 | . | . | . | .
COc1ccc(NC(=O)NCc2ccncc2)cc1 | . | . | . | .
COCCNCCCCOc1c(Cl)cc(C)cc1Br | . | . | . | .
COc1ccc(C(=O)N2CCN(c3ccccc3)CC2)cc1 | . | . | . | .
CCCN1C(=O)CC(C(=O)OC)C12CCN(Cc1ccn[nH]1)CC2 (configuration not stated) | . | . | . | .
Cc1ccc(OCCOc2ccc(/C=C3/C(=N)N4N=C(Cc5ccccc5)SC4=NC3=O)cc2)cc1 | . | . | . | .
O=C(c1cc(Cl)cc(Cl)c1)N1CCN(C(=O)c2cc(Cl)cc(Cl)c2)CC1 | . | . | . | .
Cc1nc2ccc(C(=O)N3CCC(n4c(C)nc5sc(C)c(C)c5c4=O)CC3)cc2[nH]1 | . | . | . | .
CC(C)(C)c1ccc(NC(=O)N2CCc3ccccc32)cc1 | 87 | . | . | .
O=S(=O)(c1ccc(Cl)cc1)N1CCN(Cc2ccc(O)c3ncccc23)CC1 | 66 | . | . | .
Cc1sc2nc(C(C)C)n3c(=S)[nH]nc3c2c1C | 54.7 | . | . | .
Cc1cc(NC(=O)C(C)NCCc2ccccc2)no1 (configuration not stated) | . | . | . | .
COCCNC(=O)N1CCN(c2nc3ccc(F)cc3s2)CC1 | . | . | . | .
O=C(CCCCCn1c(=S)[nH]c2ccccc2c1=O)NCCc1ccccc1 | . | . | . | .
COc1cc2sc(=NC(=O)c3ccccc3OC)n(C)c2cc1OC | . | . | . | .
O=C1CCCN1Cc1cc(Cl)c2cccnc2c1O | . | . | . | 64
Cc1ccc(N2CC(=O)Nc3ccccc3S2(=O)=O)cc1C | 52 | . | . | .
COc1cc(/C=N/NC(=O)c2cc(OC)c(OC)c(OC)c2)cc(OC)c1O | 56 | . | . | .
COc1ccccc1N1C(=O)c2ccc(C(=O)Nc3cc([N+](=O)[O-])ccc3O)cc2C1=O | . | 2.1 | . | .
CNC(=O)c1ccccc1Nc1cc(NC(=O)Cc2cccc(F)c2)ncc1C(F)(F)F | 72.1 | . | . | .
Cc1ccc(S(=O)(=O)NC(=O)Nc2nnc(Sc3cnccn3)s2)cc1 | . | . | . | .
CCOc1cc(C=C2C(=O)NC(=S)NC2=O)ccc1OCC(=O)O | . | . | . | 70.5
O=C(CCl)N(Cc1cccs1)c1ccc2c(c1)OCCO2 | 37.2 | . | . | .
O=C(N1CCN(c2ccccc2)CC1)C12CC3CC(CC(O)(C3)C1)C2 | . | . | . | .
SMILES | TEAD-YAP inh | FBW7 activator | GPR151 activ | MITF primary
CCc1ccc(C2NCCc3cc4c(cc32)OCCO4)cc1 (configuration not stated) | . | . | . | .
CC(=O)c1c(C)oc2ccc(NS(=O)(=O)c3ccc(Cl)c([N+](=O)[O-])c3)cc12 | . | . | . | .
CC(=O)Oc1ccc(C(=O)O/N=C(\N)c2ccccn2)cc1 | 50 | . | . | .
CC(C)Nc1ncnc2c1c(-c1ccccc1)cn2-c1cccc(Cl)c1 | . | . | . | .
CCOc1cccc2cc(C(=O)Nc3cc(C(=O)O)ccc3C)c(=Nc3ccc(C(=O)O)cc3)oc12 | . | . | . | .
COc1cc(NC(=O)c2cccc(-n3cc(NS(=O)(=O)Cc4ccccc4)cn3)c2)cc(OC)c1OC | 39 | . | . | .
Cc1ccn(S(=O)(=O)c2ccc(C)c(N3CCCC3=O)c2C)n1 | . | 2.0 | . | .
Cc1ncn(-c2ccc(Nc3nccc(-c4ccc(N5CCCC(CO)C5)c(C#N)c4)n3)cc2)n1 (configuration not stated) | 46 | . | . | .
CCOc1ccccc1NC(=O)CSc1nc2cc3c(cc2cc1C#N)OCCO3 | 52.9 | . | . | .
COc1ccc(CCNc2nc(Nc3ccc(N4CCOCC4)cc3)nc3c2ncn3-c2ccsc2)cc1 | 62.3 | . | . | .
Cc1ccc2c(c1)cc(CN(Cc1nnnn1C(C)(C)C)C1CCCC1)c1nnnn12 | . | . | . | .
CCOc1cc(CN2CCN(Cc3cc(OC)c(OC)cc3OC)CC2)ccc1OC | . | . | . | .
Cc1cc(C)c(CN2CCN(C3CCN(C(C)C)CC3)C(CCO)C2)cc1C (configuration not stated) | . | . | . | .
